# Measurements as given in PubChem BioAssay (NCATS).
# Inconclusive results are not listed. A call without a number means that no potency is given here. Active and inactive are the calls of the source. The call rests on the fitted dose curve.
# Assay: Cytotoxicity counterscreen for inhibitors of SARS-CoV-2 cell entry (AID 1645845); further: nearly all actives have a fitted effect of over 50% in size
# Details: cell viability (SARS-CoV-2 entry assay cells); series mostly up to 57.1 µM
# In short: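 ATP-content luminescence (ATPLite 1step, 15 min RT) read after 48 h compound exposure of Expi293F cells stably expressing human ACE2; normalized to cells-only wells and media-only wells.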
row,Compound,Potency
1,OCc1ccccc1O,inactive
2,CC1(C)[C@H](C(=O)O)N2C(=O)C[C@H]2S1(=O)=O,inactive
3,c1ccc(CC2=NCCN2)cc1,inactive
4,CCOC(=O)NNc1nncc2ccccc12,inactive
5,O=C(O)CCC(=O)c1ccc(-c2ccccc2)cc1,inactive
6,COCCc1ccc(OCC(O)CNC(C)C)cc1 (stereo unspecified),inactive
7,CC(=O)OCC1=C(C(=O)O)N2C(=O)[C@@H](NC(=O)CSc3ccncc3)[C@H]2SC1,inactive
8,CCOC(=O)c1ccc(NC(=O)CN2CCCCC2)cc1,inactive
9,CCOC(=O)OC(C)OC(=O)[C@@H]1N2C(=O)[C@@H](NC(=O)[C@H](N)c3ccccc3)[C@H]2SC1(C)C (stereo partly specified),inactive
10,CCN(CC)CCOc1ccc(Cc2ccccc2)cc1,inactive
11,CCOCCOC(=O)/C=C/c1ccc(OC)cc1,inactive
12,CN1CCOC(c2ccccc2)c2ccccc2C1 (stereo unspecified),inactive
13,CC1CC(=O)NN=C1c1ccc(NCC(C)(C)NCC(O)COc2cc(Cl)ccc2C#N)cc1 (stereo unspecified),inactive
14,c1ccc(CNCCNCc2ccccc2)cc1,inactive
15,C/C=C/c1ccc(O)c(OC)c1,inactive
16,CCOc1ccc2nc(S(N)(=O)=O)sc2c1,inactive
